Pf Dd2 growth – Plasmodium falciparum Dd2 growth inhibition | Potency, µM (top dose mostly 28.9 µM), inactives show at the highest dose activity, negative = inhibition, most hits filed as inhibitors | hit rate 4.3% among 120,000 | P. falciparum Dd2 growth, SYBR Green, 72 h; active = well fitted inhibition curve with a large enough effect;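 also: plate controls were DMSO vehicle for no effect and reference drug for full effect; nearly all actives have a fitted effect of over 65% in size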
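Readout: SYBR Green fluorescence, 485 nm excitation, 535 nm emission, after ~16 h lysis at 37C. Before that, Dd2-infected red cells (2.5% hematocrit) grew 72 h with compound, 29 uM top final concentration.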
* = called active by the depositor; [ ] = dose if it differs, or a comment. Shown is part of a subset that was picked to be rich in hits. Potency is read from the fitted curve at half-maximal effect.

For Cc1ccc(CNC(=O)N2CCCCCNC(=O)[C@@H]3CCCC[C@@H]32)cc1 the results were Pf Dd2 growth -17%.
Screening COc1ccc2sc(N(Cc3cccnc3)C(=O)c3ccc4c(c3)OCCO4)nc2c1 returned Pf Dd2 growth 7.1µM*.
c1cncc(-c2cc(-c3cccc4cc[nH]c34)cn3cncc23)c1 was read as Pf Dd2 growth 10µM*.
Screening COc1cc(OC)cc(-c2onc(C)c2C(=O)NCCCCc2ccccc2)c1 returned Pf Dd2 growth inactive.
For CCc1cc2c(-c3ccccc3)cc(=O)oc2c2c1OCN(Cc1ccc(F)cc1)C2 the results were Pf Dd2 growth 3.5µM*.
`Cc1cccc(CN2CCCCCNC(=O)[C@@H]3CCC[C@@H]32)c1` gave Pf Dd2 growth -27%.
Screening O=C(c1ccc(-c2ncc3cnc(-c4ccccc4)cn23)cc1)N1CCS(=O)(=O)CC1 returned Pf Dd2 growth inactive.
O=C(Cn1nnnc1CN1CCCC1)N1CCN(C2CCc3ccccc3C2)CC1 (configuration not stated) was read as Pf Dd2 growth -11%.
For O=C(O)C1c2ccccc2C(=O)N(Cc2ccccc2)C12CCCC2 (configuration not stated) the results were Pf Dd2 growth 3%.
For COCCN1C(=O)c2cccn2CC1CNC(=O)COc1ccccc1 (configuration not stated) the results were Pf Dd2 growth 6%.
CCNC(=O)[C@@H]1C[C@H](NC(=O)Cc2ccccc2C)CN1C1CCCC1 was read as Pf Dd2 growth -7%.
COc1ccc(C(=O)N2CCN(C(=O)c3nnn4c3COC(c3ccccc3)C4)CC2)c(C)c1 (configuration not stated) was read as Pf Dd2 growth -2%.
`CN(Cc1ccc(-c2ccccc2)cc1)Cc1cccc(OC(F)(F)F)c1` gave Pf Dd2 growth 10%.
CC(=O)Nc1ccc(CN2CCC3(Cc4ccccc4NC3=O)C2)cc1 (configuration not stated) was read as Pf Dd2 growth inactive.
Screening O=C(C1CCC1)N1[C@H]2CC[C@@H]1c1cnc(-c3ccc(F)cc3)nc1C2 returned Pf Dd2 growth 13µM*.
For COc1ccc(-c2cc([C@H]3CN4CC[C@H]3C[C@@H]4CNC(=O)NCc3ccccc3)n(C)n2)cc1 the results were Pf Dd2 growth -13%.
Screening COc1cc(C(=O)NCC(c2cccnc2)N2CCc3ccccc3C2)cc(OC)c1OC (configuration not stated) returned Pf Dd2 growth -26%.
COc1cccc(/C=C/c2nc3ccccc3c(=O)n2-c2ccc(C)c(C)c2)c1OC was read as Pf Dd2 growth 11%.
O=C(c1ccc(C2CCNC2)cc1)N(Cc1ccccc1)CC1CCC1 (configuration not stated) was read as Pf Dd2 growth 13µM*.
c1ccc(-n2cnnc2CC2CCNCC2)cc1 was read as Pf Dd2 growth -5%.
Screening CN(C)S(=O)(=O)N1CCC2(CCCN(Cc3ccc(F)c(F)c3)C2=O)C1 (configuration not stated) returned Pf Dd2 growth -11%.
O=C(CC1CCN(S(=O)(=O)c2cccc(F)c2)C1)NCc1ccccc1 (configuration not stated) was read as Pf Dd2 growth -6%.
`CC(=O)N1CCN(C(=O)CSCC(=O)O)C[C@H]1C(=O)N[C@H]1CCCNC1=O` gave Pf Dd2 growth 24%[44.1 µM].
Cc1ccc(CNC(=O)N2CCC(Oc3ncccc3C(=O)N3CCOCC3)C2)cc1 (configuration not stated) was read as Pf Dd2 growth 26%.
CCOc1ccccc1CN1C[C@@H](CO)[C@H](NC(=O)C2CC2)C1 was read as Pf Dd2 growth 7.9µM*.
`CCn1ncc(CN2C[C@@H](CO)[C@H](NC(C)=O)C2)c1C` gave Pf Dd2 growth 47%.
Screening CC1=C[C@@H](CNC(=O)c2ccccc2)[C@H](C(C)C)C[C@H]1CC(=O)N1CCN(C)CC1 returned Pf Dd2 growth inactive.
For Nc1c(C(=O)NCc2ccc(Cl)cc2Cl)nnn1Cc1ccc(Br)cc1 the results were Pf Dd2 growth inactive.
For Cc1cccc(-c2cccc(NC(=O)C3CCCN(Cc4cnc(C)nc4)C3)c2)c1 (configuration not stated) the results were Pf Dd2 growth -22%.
For CC(C)(C)c1cc(C[C@H]2CNCC[C@H]2CC(=O)N2CCCCC2)no1 the results were Pf Dd2 growth inactive.
For O=C(c1ccccc1)N1CC2(Cc3ccccc3NC2=O)C1 the results were Pf Dd2 growth 0%[44.1 µM].
Cc1ccc(CSc2nc3ccncc3n2Cc2nc(-c3ccc(Cl)cc3)oc2C)cc1 was read as Pf Dd2 growth 5%.
Screening CC(C)C[C@@H]1N[C@H](C(=O)NC2CCCC2)Cc2cn(CC3CC3)c3cccc1c23 returned Pf Dd2 growth -16%[44.1 µM].
For O=C1NC(=NC2CCCC2)C2(CCN([S+](=O)([O-])c3cccc(C(F)(F)F)c3)CC2)N1c1cc(F)cc(F)c1 the results were Pf Dd2 growth -8%.
Screening CC(C)c1noc(-c2cccn3c(CNC(=O)C4CC4)nnc23)n1 returned Pf Dd2 growth 44%.
For CC(=O)N1CCC([C@@H]2CN(Cc3ccc(C(F)(F)F)cc3)C[C@H]2CO)CC1 the results were Pf Dd2 growth -12%.
`COc1cc(OC)c(NC(=O)c2ccc3c(c2)N(Cc2ccc(C)cc2)CCS3)cc1Cl` gave Pf Dd2 growth 11µM*.
`CCOCCn1c(=O)[nH]c2cc(C(=O)NCc3sc(C)nc3C)ccc21` gave Pf Dd2 growth -14%.
For NC(=O)[C@@H](Cc1ccccc1)NC(=O)[C@@H]1C[C@@H](NC(=O)c2cnccn2)CCN1C(=O)CSCC(=O)O the results were Pf Dd2 growth -8%.
For O=C(c1ccc(Cl)cc1)N1CCn2c(nn(-c3ccc(F)cc3F)c2=O)C1 the results were Pf Dd2 growth 5%.
COc1ccc(C(=O)NC[C@H]2C[C@@H]3CCN2C[C@@H]3c2cc(-c3ccccc3Br)nc(C)n2)cc1 was read as Pf Dd2 growth 7.1µM*.
For Cc1ccc(CN2CCC3(Cc4ccccc4NC3=O)C2)cc1 (configuration not stated) the results were Pf Dd2 growth 8.9µM*.
Screening Nc1cccc(-c2cn(C[C@H]3CC4CCN3C[C@@H]4C(=O)Nc3ccccc3)nn2)c1 (some centres not stated) returned Pf Dd2 growth 7.9µM*.
Screening CCN(CC)C(=O)Cn1cc(SCC(=O)Nc2cccc(C)c2)c2ccccc21 returned Pf Dd2 growth -4%.
Screening Cc1cc(S(=O)(=O)N2CCCC(Cn3c(C)nc4cccnc43)C2)ccc1Cl (configuration not stated) returned Pf Dd2 growth -28%.
`N#Cc1ccc(CN2CCC3(CC2)COc2ccccc2NC3=O)cc1` gave Pf Dd2 growth 10µM*.
COc1ccc(-c2cc([C@H]3CN4CC[C@H]3C[C@@H]4CNC(=O)c3ccco3)n(C)n2)cc1OC was read as Pf Dd2 growth inactive.
Screening COc1ccc(NC(=O)N2C[C@@H](F)C[C@H]2C(=O)N2CCc3ccccc3C2)c(C)c1 returned Pf Dd2 growth 10%.
For NC(=O)c1cccc(CN2CCCC23Cc2ccccc2NC3=O)c1 (configuration not stated) the results were Pf Dd2 growth -6%.
Screening O=S(=O)(c1cc(F)cc(F)c1)N1CCCC(Cn2c(C3CC3)nc3cccnc32)C1 (configuration not stated) returned Pf Dd2 growth inactive.
Cc1cccc(NC(=O)NCC2CCOCC2)c1C was read as Pf Dd2 growth -12%.
CN[C@@H](C)C(=O)N1CC[C@H](NC(=O)c2ccncc2)C[C@H]1C(=O)N[C@@H](Cc1ccc(OC)cc1)C(N)=O was read as Pf Dd2 growth 28%.
